Assay outcomes deposited in PubChem BioAssay by National Center for Advancing Translational Sciences (NCATS).
The full list was thinned out, with hits kept by preference.
Marburg entry inh: qHTS for inhibitors of binding or entry into cells for Marburg Virus | Marburg virus pseudotyped entry inhibition, cell reporter | Potency, µM (series often up to 37.8 µM), for the others: at the top dose activity change, negative = inhibition, most hits filed as inhibitors | 1.8% of 300,000 active; calls by dose curve; tested in HEK293 cells; further: potency means the concentration at half of the fitted maximal effect; on the % scale 0 is the no-effect control and ±100 the full control effect
Shiga toxin inh: A qHTS for Small Molecule Inhibitors of Shiga Toxin; Vero cells, Shiga toxin protein synthesis inhibition reporter; inhibition, % at 38.7 µM; 9.2% of 290,000 active; in the data active means inhibition mostly above about 28%, no sharp cut-off; inactive means mostly below about 43%; further: 0% is about no effect
LASV entry inh: qHTS for Inhibitors of binding or entry into cells for Lassa Virus; Potency, µM (series often up to 37.9 µM), for inactives: at the highest dose activity change, negative = inhibition, most hits filed as inhibitors; Lassa virus pseudotype entry inhibition, cell reporter; 1.2% of 300,000 active; calls by dose curve; tested in HEK293 cells; further: potency means the concentration at half of the fitted maximal effect; on the % scale 0 is the no-effect control and ±100 the full control effect; nearly all actives have a fitted effect of over 50% in size
CHX counter: Cycloheximide Counterscreen for Small Molecule Inhibitors of Shiga Toxin. AID 2314, 2010. 12% of 300,000 active. max response, %. cell reporter, cycloheximide protein synthesis inhibition counterscreen; in the data active means max response mostly above about 13%, no sharp cut-off; inactive means mostly below about 14%; further: read at 38.3 µM for the half of the compounds with a filed dose; 0% is about no effect
VACV mCherry inh: qHTS for Stage-Specific Inhibitors of Vaccinia Orthopoxvirus: mCherry Reporter Primary qHTS | 0.63% of 310,000 active | AID 720579, 2013 | Potency, µM (titrated, usually from 36.5 µM), for the others: top-dose activity change, negative = inhibition, most hits filed as inhibitors | Vaccinia virus mCherry reporter infection, fluorescence; calls by dose curve; tested in A549 cells; further: potency means the concentration at half of the fitted maximal effect; on the % scale 0 is the no-effect control and ±100 the full control effect; nearly all actives have a fitted effect of over 35% in size
Vaccinia Venus: qHTS for Stage-Specific Inhibitors of Vaccinia Orthopoxvirus: Venus Reporter Primary qHTS. Potency, µM (doses to about 36.5 µM), for the others: at the highest dose activity change, negative = inhibition, usual class: inhibitors. Vaccinia virus Venus reporter expression, fluorescence. 0.46% of 330,000 active; calls by dose curve; tested in A549 cells; further: potency means the concentration at half of the fitted maximal effect; on the % scale 0 is the no-effect control and ±100 the full control effect; nearly all actives have a fitted effect of over 30% in size
An asterisk follows results filed as active; i = inactive; ? = inconclusive; nt = not tested or not shown; + = active, no number; [ ] = remark or other dose.

SMILES	Marburg entry inh	Shiga toxin inh	LASV entry inh	CHX counter	VACV mCherry inh	Vaccinia Venus
COc1cc(-c2noc(-c3cc(C)[nH]n3)n2)cc(OC)c1OC	nt	nt	13%[46.1 µM]	nt	-5%	-10%
Cc1ccc(C(=O)N/C(=C/C=C\c2ccccc2)C(=O)NCc2ccco2)cc1	?	35	?	17*	-4%	1%
CN(C)C(=O)Oc1ccnc2cc(Cl)ccc12	1%[46.1 µM]	-2	14%	2	-11%	1%
CN1N/C(=C\c2ccccc2)N=C2C(=O)N(C)C(=O)N=C21	nt	nt	nt	nt	7.9µM*	8.9µM*
NC(=S)NN=C1c2cc(OCCN3CCOCC3)ccc2-c2ccc(OCCN3CCOCC3)cc21	?	-13	?	0	?	?
CCCc1cc(C(=O)Nc2ccc(OC)cc2[N+](=O)[O-])cs1	nt	60	nt	28*	nt	nt
c1ccc(-c2cc(NCCN3CCCCC3)c3ccccc3n2)cc1	2.8µM*	-6	?	-8	?	11µM*
CCCn1c(=O)[nH]c2nc(-c3ccc(S(=O)(=O)O)cc3)[nH]c2c1=O	nt	-2	nt	-6	nt	nt
C=CCOc1ccccc1CN1CCCN(C)CC1	nt	-2	nt	-2	nt	nt
COc1cc(OC)c2c(-c3cccc(/C=C/c4ccc(F)cc4)c3)cc(=O)oc2c1	nt	+	nt	50*	-26%	-26%
Cc1ccc(Cc2cc(-c3ccc(C)cc3)n[nH]c2=O)cc1	?	52*	?	40*	i[7.34 µM]	-16%[7.34 µM]
O=C1c2ccccc2C(=O)c2[nH]c(=O)[nH]c21	?	4	10µM*	-2	1.3µM*	2.8µM*
CC(=O)c1ccc(NC(=S)NCCc2ccc(S(N)(=O)=O)cc2)cc1	-1%[46.1 µM]	99*	?	32*	-5%	-6%
CCOc1ccc(OCC)c(NC(=O)CN(C)S(=O)(=O)c2ccc3c(c2)CCCC(=O)N3)c1	nt	nt	?	nt	-23%	-14%
Cc1ccc(C)c(N2CCN(C(=O)c3ccc4c(=O)n(CCc5ccccc5)c(=O)[nH]c4c3)CC2)c1	-10%[46.1 µM]	nt	?	nt	?	-23%
Cc1ccc2nc(-c3ccc(S(=O)(=O)N4CCOCC4)cc3)cn2c1	nt	39	nt	24*	nt	nt
Cc1nc(NC(=O)CSc2nnc(-c3ccccc3)c(-c3ccccc3)n2)c(Cl)cc1Cl	11%	-11	-17%	-2	-17%	-11%
COc1ccccc1C(=O)N[C@@H]1c2ccccc2C2(CCN(Cc3cccnc3)CC2)[C@H]1O	nt	nt	nt	nt	-16%	-8%
COc1ccc2nc(NC(=O)c3ccccc3O)sc2c1	nt	63*	nt	58*	nt	nt
CCN1C(=O)CC(CC(=O)N2CCC(c3nc4ccc(F)cc4[nH]3)CC2)(c2ccccc2C)C1=O (stereo not given)	nt	nt	nt	nt	-29%	-5%
COc1cccc(NS(=O)(=O)c2ccc3c(c2)N(C)C(=O)CC(=O)N3C)c1	-1%[46.1 µM]	nt	-19%[46.1 µM]	nt	-2%	-11%
O=C(NCCSc1c[nH]c2ccccc12)c1ccccc1Cl	-2%[46.1 µM]	nt	15%[46.1 µM]	nt	-13%	-13%
CN(Cc1ccon1)Cc1cn(C)nc1-c1cccc(Cl)c1	-5%[46.1 µM]	71	13%	33*	-9%	-1%
CCN(CC)c1ccc2cc(C(N)=O)c(=O)oc2c1	4%	12	10%	23*	?	?
CCn1c(-c2ccccc2)csc1=Nc1ccc(S(=O)(=O)O)cc1	?	-7	-27%	-3	-10%	18%
SMILES	Marburg entry inh	Shiga toxin inh	LASV entry inh	CHX counter	VACV mCherry inh	Vaccinia Venus
CSc1ccc(-c2cc3c(c4c2ccn4C)C2CCC3O2)cc1 (stereo not given)	nt	nt	?	nt	i	-9%
O=C(Nc1ccc(F)cc1)Nc1nnc(-c2ccncc2)s1	-1%	24	?	-3	-20%	-14%
O=C1C=CC(=O)N1Cc1cccnc1	9%[46.1 µM]	nt	14%[46.1 µM]	nt	i	0%
CCN(C(=O)Cn1nc(C)n2c(cc3cc(C)ccc32)c1=O)c1ccccc1	-7%[46.1 µM]	-6	-27%[46.1 µM]	9	i	-15%
Cc1cc2cc(CCNC(=O)C(C)C)c(=O)[nH]c2cc1C	7%	nt	?	nt	i	-5%
CN1CCN(CCCCC(=O)c2ccccc2)CC1	2%	24	1%	-1	nt	17%
c1ccc(-c2nc(-c3cccnc3)n[nH]2)cc1	nt	17	nt	31*	nt	nt
CC(=O)NCC(=O)NCC1Cc2cc(C)cc(-c3ccccn3)c2O1 (stereo not given)	nt	nt	nt	nt	5%	4%
Nc1nc(-c2ccc(Cl)cc2)nnc1-c1ccc(Br)cc1	?	96*	9%[46.1 µM]	52*	i	-2%
COCCn1c(-c2cccs2)nc2nc3ccccc3nc21	nt	20	nt	13*	nt	nt
Cc1csc(SCC(=O)NC(C)c2ccc(F)cc2)n1 (stereo not given)	-1%[46.1 µM]	-2	6%	-4	3%	-2%
COc1ccc2oc(=O)c(C(=O)NC(C)c3ccccc3)cc2c1 (stereo not given)	1%[46.1 µM]	54	18%[46.1 µM]	18*	-8%	4%
FC(F)(F)c1cnc2c(-c3ccccc3)n[nH]c2c1	?	83*	-31%	29*	-7%	-5%
Cc1cccc(C2=NN(c3ccccc3)[C@H](CO)[C@H]2C)c1	nt	+	nt	22	nt	nt
Cc1nc(-c2ccc(C(=O)Nc3cccc(Br)c3)cc2)cs1	nt	56*	nt	33*	nt	nt
Cc1cccc2[nH]c3c(N4CC=C(c5ccc(F)cc5)CC4)ncnc3c12	11µM*	-4	?	2	?	?
Cc1cccc(N2CCN(C(=O)c3c(Cl)cnn3C)CC2)c1C	?	-29	11µM*	-3	-26%	-22%
C#CC1(NC(=O)NC(C)C)CCCCC1	nt	-4	nt	3	nt	nt
COc1ccc([C@H]2CC(=O)C=C(c3ccc(C(=O)O)cc3)C2)cc1OC	nt	nt	nt	nt	-22%	-6%
Cc1cc(NC(=O)c2ccco2)sc1C	?	nt	7%	nt	-15%	-6%
Cc1ccc(C(=O)N2c3ccccc3CC2C)o1 (stereo not given)	?	92*	?	39*	-19%	-20%
CCOC(=O)c1c(C)[nH]c(C)c1C(=O)COC(=O)/C=C/c1ccc(OC(F)F)cc1	?	-1	11µM*	5	-22%	?
OC(c1ccc(Cl)cc1)C(O)c1nc2ccccc2[nH]1 (stereo not given)	12%	-10	5%	2	nt	nt
CC(C)c1ccc(C2NC(=O)c3ccccc3O2)cc1 (stereo not given)	?	101*	8%	19*	i	-10%
CCc1cc(=O)[nH]c(SCC(=O)N2CCOCC2)n1	0%[46.1 µM]	nt	2%	nt	-1%	-2%
SMILES	Marburg entry inh	Shiga toxin inh	LASV entry inh	CHX counter	VACV mCherry inh	Vaccinia Venus
CSc1nnc(-c2cccs2)n1-c1ccccc1	4%	-10	?	-2	-1%	0%
CCc1ccc(C(=O)NC(CCSC)C(=O)OC)cc1 (stereo not given)	-1%	15	21%	17*	-15%	-2%
O=C(COC(=O)c1ccc2c(c1)C(=O)N(CCc1ccccc1)C2=O)Nc1ccc(OC(F)F)cc1	-2%	32	2%	6	i	-12%
c1ccc(-c2noc(-c3ccncc3)n2)nc1	?	69	-12%	34*	-8%	-5%
COCCc1nn2c(=O)cc(COC(=O)c3ccco3)nc2s1	nt	nt	-4%[46.1 µM]	nt	-11%	-6%
O=C(c1noc2c1CCc1ccccc1-2)N1CCOCC1	-2%	43*	4%	36*	nt	nt
